High-throughput results: PubChem BioAssay, Broad Institute
ERAP1 inh – blocks human ERAP1 aminopeptidase activity. recombinant ERAP1, Leu-AMC fluorescence, 60 min. AID 652197. inhibition, % at 10.7 µM. 340,000 tested, 0.15% active;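 active means mean replicate inhibition of at least 30%, or all replicates individually reaching that 30% level; inactive means mean below 30% and not every replicate reaching it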
MLL AF4-AF9 inh – inhibitors of human MLL-AF4/AF9 interaction | P42568 | AlphaScreen, biotin-AF4 peptide binding to FLAG-AF9 | 350,000 tested, 0.47% active | inhibition, % at 10 µM;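 active means every replicate reaching a set inhibition limit, whatever the replicate mean, cut at about 25% in these data; inconclusive means mean inhibition reaches that limit but some replicates miss it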
FGF22 binding – FGF22 (human) thermal shift binding; Q9HCT0; recombinant FGF22 thermal shift, SYPRO orange fluorescence; percent of sucrose octasulfate shift, DMSO zero; activity (Tm shift, normalised), % at 9.99 µM; 340,000 tested, 1.5% active;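 active means mean Tm shift, scaled 0 neutral to 100 positive control, at about 1.3% or above, every replicate too, limit read from the data; inconclusive means no clear call, values can overlap the other calls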
Target sequence (Q9HCT0 whole entry, looked up): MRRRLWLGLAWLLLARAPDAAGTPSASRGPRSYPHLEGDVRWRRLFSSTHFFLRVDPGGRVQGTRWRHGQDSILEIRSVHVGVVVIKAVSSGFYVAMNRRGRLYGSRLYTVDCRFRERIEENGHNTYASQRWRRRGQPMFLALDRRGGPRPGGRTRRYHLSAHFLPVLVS
RAD52 anneal inh – inhibitors of human RAD52 DNA annealing; P43351; 360,000 tested, 0.46% active; AID 651710; inhibition, % at 18.7 µM; recombinant RAD52 DNA annealing, FRET fluorescence;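 active means every replicate showing at least 50% inhibition; inconclusive means mean inhibition at least 50% but not in every replicate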
DENV2 CPE rescue – inhibitors of DENV2 cytopathic effect; DENV2-infected cells, cytopathic effect rescue, plate reader; CPE inhibition, % at 9.99 µM; AID 651640; 350,000 tested, 1.7% active; in the data active means CPE inhibition above about 20%, passing the limit was not always enough; inconclusive means no clear call, values can overlap the other calls; tested in BHK-21 cells
Each line names hits and unclear results; the compound was inactive in the other large screens; ! = not active in a repeat. Rows were chosen to be rich in hits. Some 4% of all compounds tested hit in one or more screens of this group.

O=C(Nc1ccc(O)cc1)c1ccc2c(c1)C(=O)N(Cc1cccnc1)C2=O	DENV2 CPE rescue 22.4
COc1ccc(NC(=O)N(C)C[C@@H]2OCCCC[C@@H](C)Oc3ccc(NC(=O)c4ccncc4)cc3C(=O)N([C@H](C)CO)C[C@H]2C)cc1	DENV2 CPE rescue 20.3 (no result: ERAP1 inh, MLL AF4-AF9 inh, RAD52 anneal inh)
Cc1ccc(-c2ccc(C3[C@H]4CNC[C@@H]3N4C(=O)Nc3ccccc3Cl)cc2)cc1 (some centres undefined)	RAD52 anneal inh 53!, DENV2 CPE rescue inconclusive (no result: FGF22 binding)
N#Cc1cnn(-c2cccc(Cl)c2)c1N	FGF22 binding 43
C[C@@H]1CN([C@H](C)CO)S(=O)(=O)c2ccc(C#CC3CCCCC3)cc2O[C@@H]1CN(C)C	none
CC(C)(C)c1ccc(-n2ncc3c2CCCC3NC(=O)CN2CCCCC2=O)cc1 (centres undefined)	none
CCOc1ncccc1C(=O)OC(C)C(=O)NC(=O)NC1CCCCC1 (centres undefined)	FGF22 binding 43.5
Nc1cc(N)nc(SCC(=O)NCc2ccc3c(c2)OCO3)n1	none
Cc1cc(C(C)(C)C)cc(C)c1S(=O)(=O)N1CC(=O)Nc2ccccc21	FGF22 binding 1.5
CN(C)CC(=O)N1CC[C@H]2[C@@H]1c1cc(-c3ccccc3F)ccc1N(C)[C@H]2CO	DENV2 CPE rescue 22 (no result: ERAP1 inh, MLL AF4-AF9 inh, RAD52 anneal inh)
COc1ccc(C(=O)N/N=C/c2sc(N3CCOCC3)nc2-c2ccccc2)cc1OC	MLL AF4-AF9 inh 26.9
CC(=O)Nc1ccc(NC2=Nc3ccccc3N3C2=Nc2c(c(C)nn2-c2ccccc2)C3c2ccccc2)cc1 (centres undefined)	none (no result: MLL AF4-AF9 inh, FGF22 binding, DENV2 CPE rescue)
O=C(COC(=O)c1cn(-c2ccccc2)nc1-c1ccc(F)cc1)Nc1ncc(Cl)cc1Cl	FGF22 binding 44
O=C(C[C@H]1C[C@@H]2c3cc(NS(=O)(=O)c4ccc(F)cc4)ccc3O[C@@H]2[C@@H](CO)O1)NCc1ccc(-c2ccccc2)cc1	none (no result: FGF22 binding)
COCC(=O)Nc1ccc2c(c1)C(=O)N(C)C[C@@H](OC)[C@@H](C)CN(Cc1cccnc1)[C@H](C)CO2	none
C[C@H]1CCCCO[C@@H](CN(C)Cc2ccccc2)[C@@H](C)CN([C@@H](C)CO)C(=O)c2cc(NC(=O)Nc3cccc4ccccc34)ccc2O1	none
COc1cc(O)c(C(CC(=O)N2CCCC(C)C2)c2cc(OC)c(OC)c(OC)c2)c(OC)c1 (centres undefined)	DENV2 CPE rescue 62
COc1ccccc1C(=O)N1C[C@@H]2[C@H](c3ccccc31)[C@@H](CO)N2C(=O)C1CCCC1	none
CCCC#Cc1ccc2c(c1)O[C@@H](CN(C)Cc1ccc3c(c1)OCO3)[C@@H](C)CN([C@@H](C)CO)S2(=O)=O	none
Cc1nc(N(C)C)c2sc(=S)n(C)c2n1	DENV2 CPE rescue 37.6
CC(=O)N(C)C[C@@H]1Oc2cc(-c3ccccc3C)ccc2S(=O)(=O)N([C@H](C)CO)C[C@@H]1C	none
CCOC(=O)C1CCCN(CCC(=O)Nc2cc(C)cc(C)c2)C1 (centres undefined)	FGF22 binding 44
C[C@H]1CN([C@@H](C)CO)C(=O)c2c(c3ccccc3n2C)-c2ccccc2CO[C@@H]1CN(C)Cc1cccc2c1OCCCO2	none
Cc1cc(C)c2cc(C(=O)Nc3ccc(C)c(F)c3)[nH]c2c1	none
COc1cccc(-c2ccc([C@@H]3[C@H](CO)N4CCCCN(S(=O)(=O)c5cn(C)cn5)C[C@@H]34)cc2)c1	DENV2 CPE rescue 26.7
Cn1cccc1CNC(=S)Nc1ccccc1Cl	none
COCC(=O)N1CCC2(CC1)CN(C(=O)CN1CCOCC1)[C@@H](CO)c1c2c2ccc(OC)cc2n1C	none
Nc1ccc(Nc2ccc([N+](=O)[O-])cc2[N+](=O)[O-])cc1	MLL AF4-AF9 inh 27
COc1ccc2c3c([nH]c2c1)[C@@H](CO)N(C(=O)Nc1ccc(F)cc1)CC31CN(Cc2ccccc2OC)C1	MLL AF4-AF9 inh 50.5 (no result: ERAP1 inh, RAD52 anneal inh)
CO[C@H]1CN(C)C(=O)c2ccc(NC(=O)C3CC3)cc2OC[C@H](C)N(Cc2ccccc2)C[C@@H]1C	none
O=C(O)CCCNC(=O)/C=C/c1ccco1	FGF22 binding 44.3
O=C(NCc1cc(C(F)(F)F)cc(C(F)(F)F)c1)C1CC(c2c(Cl)cccc2Cl)=NO1 (centres undefined)	none (no result: MLL AF4-AF9 inh)
N#C/C(=C/c1ccccc1[N+](=O)[O-])c1nnc2n1CCCCC2	none
Cc1noc(C)c1S(=O)(=O)N(C)C[C@H]1OCCCC[C@@H](C)Oc2ccc(NS(=O)(=O)c3ccc(Cl)cc3)cc2C(=O)N([C@@H](C)CO)C[C@@H]1C	DENV2 CPE rescue 30.6
COc1ccc(OC)c(NC(=O)CCCC(=O)NC2CCCCC2)c1	none
O=C(O)C[C@@H]1CC[C@@H](NC(=O)c2ccccc2F)[C@@H](CO)O1	none
COc1cc(O)c(C(CCN2CCCC2)c2ccc3c(c2)OCO3)c(OC)c1 (centres undefined)	none
O=C(Nc1ccccc1N1CCCC1)c1ccc([N+](=O)[O-])cc1Cl	FGF22 binding 43.9
CC(C)CN1C(=O)[C@@]2(c3ccc([N+](=O)[O-])cc3)CC(=O)N(CC3C4CC5CC(C4)CC3C5)[C@@H]2c2ccc(CO)cc21 (some centres undefined)	none
CCOC(=O)N1CCN(C(=S)Nc2cc(S(=O)(=O)N3CCOCC3)ccc2Cl)CC1	FGF22 binding 45.4
